These results are taken from PubChem BioAssay.

The target of assay [1] is Albumin (Bos taurus) (UniProt P02769). Description: compounds binding labelled BSA control protein – biochemical, small-molecule microarray, Alexa647 label, 635/667 nm fluorescence, artefact control for SMM control protein annotation, profiling panel (AID 1118).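 Further: score merges 667 nm emission intensity and signal-to-noise per printed compound spot.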 Particulars: BSA-A647 binding, fluorescence 635 nm, higher = more signal.
Assay [2] is described as follows: probe aXIP binding to arrayed compounds – biochemical, NeuroSMM set, 635/667 nm fluorescence, primary screen (AID 1119).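 Further: probe is the protein aXip251-270 applied at 1 µg/mL to compound-printed slides; binding of probe to printed compounds measured as 667 nm fluorescence plus signal to noise.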 To be noted: small-molecule microarray, higher = more signal, called active from +8 up or from −8 down.
Assay [3] can be described thus: probe aNOTCH3 binding on compound microarray – biochemical, small-molecule microarray, 635/667 nm fluorescence, primary screen (AID 1120).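 Further: probe is a biotin-tagged antibody raised against NOTCH3 rather than NOTCH3 protein; score merges spot fluorescence near 667 nm with spot signal to noise.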 Particulars: higher = more signal.
Assay [4] is described as follows: probe aNOTCH2 binding on compound microarray – biochemical, small-molecule microarray, 635/667 nm fluorescence, primary screen (AID 1121).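 Further: score merges feature fluorescence read at 667 nm with its signal to noise.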 Particulars: higher = more signal.
Assay [5] has as its target Carbonic anhydrase 2 (Homo sapiens) (UniProt P00918). The experiment in a line: compounds binding carbonic anhydrase 2 – biochemical, small-molecule microarray, Alexa647-labelled CAII, profiling panel (AID 1122). Particulars: CAII-A647 binding fluorescence, higher = more signal.
Assay [6] in a line: COS7 lysate on small-molecule microarray, probe aHis, 635 nm (AID 1123).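 Further: z-score combines 667nm fluorescence intensity with signal-to-noise per printed compound spot.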 Particulars: COS7 cell lysate, fluorescence, higher = more signal.
Assay [7] is described as follows: probe aLAP1 signal on lysate-treated microarray – cell lysate, small-molecule microarray, COS7 lysate, primary screen (AID 1124).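 Further: lysate comes from COS7 cells expressing LAP1 and is applied at 0.3 µg/mL; score merges spot fluorescence near 667 nm with signal-to-noise over triplicate slides.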 Particulars: probe aLAP1, fluorescence, higher = more signal.
Assay [8] has as its system Sam68 (KHDRBS1). The experiment in a line: compounds binding KHDRBS1 protein – biochemical, small-molecule microarray, 635 nm fluorescence, primary screen (AID 1125).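 Further: score merges 667 nm channel intensity with signal to noise over triplicate slides.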 Particulars: higher = more signal.
Assay [9] relates to Chordin-like protein 2 (CHRDL2). The experiment in a line: compounds binding chordin-like 2 – biochemical, small-molecule microarray, 635 nm fluorescence, primary screen (AID 1126).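 Further: printed compound slides probed with Chrdl2 protein at 4 µg/mL for 1 h at 4 C; score merges 667 nm emission intensity with signal to noise over three replicate slides.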 To be noted: fluorescence 635 nm, higher = more signal.
In assay [10] the target is Concanavalin-A (Canavalia ensiformis) (UniProt P02866). The experiment in a line: compounds binding concanavalin A lectin – biochemical, small-molecule microarray, Alexa647 label, 635 nm, artefact control for SMM control protein annotation, primary screen (AID 1127).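 Further: z combines 667 nm emission intensity with signal-to-noise across three replicate slides.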 Particulars: ConA-A647 binding fluorescence, higher = more signal.

Each structure is given as a SMILES string. The source made the active and inactive calls.

Chain of Concanavalin-A (Canavalia ensiformis) (P02866 whole entry, looked up): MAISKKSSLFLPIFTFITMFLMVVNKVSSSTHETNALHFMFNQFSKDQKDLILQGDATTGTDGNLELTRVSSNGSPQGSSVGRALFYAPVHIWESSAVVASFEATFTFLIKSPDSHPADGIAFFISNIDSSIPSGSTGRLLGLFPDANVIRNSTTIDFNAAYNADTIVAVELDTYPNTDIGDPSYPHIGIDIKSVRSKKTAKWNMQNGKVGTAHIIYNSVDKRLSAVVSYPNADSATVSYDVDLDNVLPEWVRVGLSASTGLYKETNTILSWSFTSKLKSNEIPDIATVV
Chain of Albumin (Bos taurus) (P02769 whole entry, looked up): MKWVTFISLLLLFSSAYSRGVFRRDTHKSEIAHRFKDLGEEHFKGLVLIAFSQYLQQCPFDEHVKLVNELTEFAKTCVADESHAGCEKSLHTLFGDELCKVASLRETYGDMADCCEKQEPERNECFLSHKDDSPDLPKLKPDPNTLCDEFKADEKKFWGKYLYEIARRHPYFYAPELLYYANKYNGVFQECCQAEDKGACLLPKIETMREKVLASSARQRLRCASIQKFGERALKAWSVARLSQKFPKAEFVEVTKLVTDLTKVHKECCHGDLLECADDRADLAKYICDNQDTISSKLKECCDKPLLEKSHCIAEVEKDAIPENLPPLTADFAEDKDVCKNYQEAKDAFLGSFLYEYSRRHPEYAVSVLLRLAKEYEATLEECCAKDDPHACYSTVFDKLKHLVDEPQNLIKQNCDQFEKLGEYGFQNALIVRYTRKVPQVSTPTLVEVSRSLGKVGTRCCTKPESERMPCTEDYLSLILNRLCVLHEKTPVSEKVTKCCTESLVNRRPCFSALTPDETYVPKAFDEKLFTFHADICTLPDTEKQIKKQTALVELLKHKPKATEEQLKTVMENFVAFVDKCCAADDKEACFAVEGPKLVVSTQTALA

As to `O=C/C=C/c1ccc(Cl)cc1`, the composite z-score is -1.04 in assay [1]; -0.186 in [3]; -0.127 in assay [4]; -0.457 in assay [5]; -0.267 in [6]; -0.565 in assay [7]. In addition, the composite z-score in assay [8] is -1.01; in assay [9], 0.0502; in assay [10], -0.184. In addition, the composite Z-score in assay [2] was 0.411 (inactive).

`CCOC(=O)C1=CC[C@@H](c2ccccc2Cl)N(S(=O)(=O)c2ccc(C)cc2)C1`: the composite z-score in assay [1] stood at 0.963; in assay [3] it was 0.0738; in assay [4], 0.145; in assay [5], 0.563; in assay [6], 2.04; in [7], 0.837. Moreover, the composite z-score in assay [8] was 1.06; in assay [9], -1.04; in assay [10], 1.04. Further, the composite Z-score in assay [2] is 0.817 (inactive).

For `COCCOC(=O)N1C(=O)[C@@]2(c3cc(C#CCCO)ccc31)[C@H](c1ccc(O)cc1)N1[C@H](c3ccccc3)[C@H](c3ccccc3)OC(=O)[C@H]1[C@@H]2C(N)=O`, the composite z-score in assay [1] was 0.136; in assay [3], -0.0967; in [4] it was -0.0956; in assay [5], 0.738; in [6], 0.831; in [7], 1.73. For the same molecule, the composite z-score in assay [8] was 0.761; in [9], -0.552; in [10], 0.59. For the same molecule, in assay [2], the composite Z-score is 0.257 (inactive).

Take `COc1ccc(NN2C(C(O)c3ccc(OC)c(OCc4ccccc4)c3)C=CC3C(=O)N(C4CCCCC4)C(=O)C32)cc1` (stereo not given): the composite z-score in assay [1] was 0.976; in assay [3], 0.252; in assay [4], -0.122; in [5], 0.274; in [6], 2.52; in assay [7], 0.0516. The values for the composite z-score in [8], in assay [9] and in [10] were 1.24, 0.275 and 1.11, respectively. In addition, the composite Z-score in assay [2] was 0.745 (inactive).

As to `COC(=O)[C@@]1(Cc2ccc(OC)cc2)[C@H]2c3cc(C(=O)N(C)C)n(Cc4c(OC)[nH]cc(C)c4=O)c3C[C@H]2CN1C(=O)c1ccccc1`, the composite z-score in assay [1] was 0.589; in [3], 1.04; in [4] it was 0.107; in assay [5], 0.881; in assay [6], 1.57; in assay [7], -0.155. The composite z-score in assay [8] is -0.0964; in [9], -0.218; in assay [10], -0.172. Besides, in [2], the composite Z-score was 0.0562 (inactive).

In the case of `C=CCN1C(=O)[C@]2(O[C@H](CCO)[C@@H]([Si](C)(C)c3ccc(OC)cc3)[C@@H]2C)c2cc(NC(=O)[C@H](C)O)ccc21`, the composite z-score in assay [1] was 0.851; in assay [3], 0.0203; in [4], -0.0666; in [5] it was 0.56; in [6] it was 1.39; in [7], 0.371. Also, the composite z-score turned out to be 1.31 in assay [8], 0.174 in [9] and 1.01 in assay [10]. Moreover, in assay [2], the composite Z-score was 1.31 (inactive).

With `[N-]=[N+]=NCc1ccccc1[C@@H]1OC(c2ccc(OCCCO)cc2)=N[C@]1(Cc1ccccc1)C(=O)N1CCCCC1`, the composite z-score in [1] is 0.763; in assay [3] it was 0.211; in assay [4] it was 0.0215; in [5] it was 0.471; in assay [6], 1.52; in assay [7], -0.0921. The composite z-score in assay [8] is 1.32; in [9], 0.581; in assay [10], 1.14. The composite Z-score in [2] was -0.623 (inactive).

`O=C1N(CCS(=O)(=O)c2ccccc2)Cc2ccccc2[C@H]2OC(c3ccc(OCCCO)cc3)=N[C@@]12CCS(=O)(=O)c1ccccc1`: the composite z-score was -0.284 in assay [1]; -0.0247 in assay [3]; -0.0586 in [4]; 0.524 in assay [5]; 2.64 in assay [6]; 0.708 in assay [7]. Moreover, the composite z-score in [8] is 1.3; in assay [9], 0.242; in assay [10], 1.22. Also, in [2], the composite Z-score was 1.81 (inactive).

Turning to `COc1ccc(C(O)C2C=CC3C(=O)NC(=O)C3N2Nc2ccccn2)cc1OCc1ccccc1` (stereo not given), the composite z-score in assay [1] is 0.68; in assay [3] it was 0.089; in assay [4], -0.0308; in [5], 0.855; in assay [6], 1.76; in assay [7], 0.759. Also, the composite z-score in assay [8] was -0.255; in assay [9], 0.0961; in assay [10], 0.212. The composite Z-score in [2] was 0.0296 (inactive).

Regarding `CCCN1C(=O)[C@@]2(CCC(=O)OC(C)(C)C)N=C(c3ccc(OCCCO)cc3)O[C@H]2c2ccccc21`, the composite z-score in assay [1] is 0.556; in assay [3], 0.0225; in [4] it was -0.0633; in assay [5], 0.376; in assay [6] it was 1.69; in [7] it was 0.0436. Besides, the composite z-score was 1.31 in assay [8], 0.345 in assay [9] and 0.958 in assay [10]. Further, the composite Z-score in assay [2] is 0.548 (inactive).

For `C=CCOC(=O)[C@@H]1[C@H]2C(=O)O[C@H](c3ccccc3)[C@H](c3ccccc3)N2[C@H](c2ccc(OCCOC(=O)[C@@H]3C[C@@H]4C(=O)NCC(=O)N4[C@@H]3c3cccc(OCCO)c3)cc2)[C@@]12C(=O)Nc1ccc(I)cc12`, the composite z-score is -0.991 in assay [1]; -0.0835 in assay [3]; -0.0242 in assay [4]; 0.501 in [5]; 1.59 in assay [6]; 0.875 in [7]. The composite z-score in [8] was 1.3; in assay [9] it was 0.926; in [10], 0.964. Moreover, the composite Z-score in [2] is -0.0135 (inactive).

Consider `CCOC(=O)C[C@H]1[C@H](OC(=O)c2ccc(-c3ccccc3)cc2)[C@@H](NC(=O)Cc2ccc(OC)cc2)c2cc(OCCCO)ccc2N1C(=O)c1ccc2ccccc2n1`, for which the composite z-score in [1] was 0.647; in assay [3], 0.0408; in assay [4] it was -0.0288; in [5], 0.19; in assay [6], 1.24; in assay [7] it was 0.561. Besides, the composite z-score in assay [8] is 0.891; in [9] it was -0.62; in [10], 0.762. Further, the composite Z-score in assay [2] was -1.15 (inactive).

Turning to `O=C1C[C@]2(c3ccc([N+](=O)[O-])cc3)C(=O)N(CC(F)(F)F)c3cc(CO)ccc3[C@H]2N1CC12CC3CC(CC(C3)C1)C2`, the composite z-score in assay [1] is -0.0746; in [3], -0.0362; in assay [4] it was -0.168; in [5], 0.499; in assay [6], 1.15; in [7], -0.221. The values for the composite z-score in assay [8], in assay [9] and in assay [10] were -0.0575, 0.167 and 0.556, respectively. The composite Z-score in [2] is -0.171 (inactive).

Take `Cc1ccc(S[C@]2(C(=O)NC3CC3)CC(=O)N(C3CCCCC3)[C@@H]2c2ccc(CO)cc2I)cc1`: the composite z-score was 0.599 in [1]; 0.0426 in assay [3]; -0.123 in assay [4]; 0.408 in [5]; 1.31 in assay [6]; 0.396 in [7]. Further, the composite z-score in assay [8] was 1.28; in [9], 0.0261; in assay [10] it was 0.896. Further, the composite Z-score in assay [2] was -0.186 (inactive).

For the molecule `CCOC(=O)C[C@H]1[C@H](OC(=O)c2ccc(C(=O)c3ccccc3)cc2)[C@@H](NC(=O)C2CCCCC2)c2cc(OCCCO)ccc2N1C(=O)c1ccccc1`, the composite z-score in assay [1] was 0.473; in [3] it was 0.369; in assay [4], -0.132; in assay [5] it was 0.159; in [6], 1.54; in assay [7] it was 0.297. Besides, the composite z-score in assay [8] was 1.31; in assay [9], -0.047; in assay [10], 0.799. Besides, the composite Z-score in [2] is 0.599 (inactive).

As for `CCOC(=O)C[C@H]1[C@H](OC(=O)Cc2ccc3c(c2)OCO3)[C@@H](NC(=O)C2CCCCC2)c2cc(OCCCO)ccc2N1C(=O)Cc1ccc(OC)cc1`, the composite z-score is 0.343 in [1]; 0.369 in assay [3]; -0.0993 in assay [4]; 0.231 in assay [5]; 0.557 in assay [6]; 0.366 in assay [7]. Also, the composite z-score was found to be 1.15 in [8], 0.107 in assay [9] and 0.343 in [10]. Besides, the composite Z-score in assay [2] is -0.145 (inactive).

In the case of `CCOC(=O)C[C@H]1[C@H](OC(=O)c2ccc(-c3ccccc3)cc2)[C@@H](NC(=O)c2ccc(-c3ccccc3)cc2)c2cc(OCCCO)ccc2N1C(=O)Cc1ccc(OC)cc1`, the composite z-score in assay [1] is 0.225; in [3] it was -0.0146; in assay [4] it was -0.125; in assay [5], -0.0968; in [6] it was 0.589; in [7], -0.002. The results for the composite z-score in assay [8], in [9] and in assay [10] were -0.316, -0.15 and 0.363, respectively. The composite Z-score in assay [2] is -0.576 (inactive).
